Reference: PubChem BioAssay AID1159580 (chemical genetic matrix, 2015)
Where “and” joins values, the source holds several entries; their conditions need not be identical. Equal values may be shown once. Hit rate of the full screen: of about 5,500 compounds, about 2,000 (36%) were called active. Not shown: some 18% with an inconclusive outcome. No stated cut-off is given here; in the data, active means normalized growth mostly below about 0.91 (no sharp cut-off); inconclusive means no clear call, values can overlap the other calls; inactive means mostly above about 0.92. The list shows a part of the results.

Test: chemical genetic growth profiling, strain panel (AID 1159580);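 further: tested at 20 µM; growth read once vehicle control cultures reached saturation at 30 °C; 1 = growth at the plate median or of vehicle wells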
Conditions: S. cerevisiae deletion strains, growth OD

Measured: normalized growth

O=C(O)/C=C/C=C/c1ccccc1
inactive: locus YBR021W, strain FUR4, stronger effect = lower value 0.862 | locus YBR229C, strain ROT2, stronger effect = lower value 0.983 | locus YCL029C, strain bik1, stronger effect = lower value 0.952 | locus YDL035C, strain GPR1, stronger effect = lower value 0.964 | locus YDL074C, strain BRE1, stronger effect = lower value 0.924 | locus YDL101C, strain DUN1, stronger effect = lower value 0.979 | locus YDL134C, strain PPH21, stronger effect = lower value 0.97 | locus YDL192W, strain arf1, stronger effect = lower value 0.922 | locus YDR101C, strain arx1, stronger effect = lower value 0.938 | locus YDR150W, strain NUM1, stronger effect = lower value 0.966 | locus YDR162C, strain NBP2, stronger effect = lower value 0.943 | locus YDR195W, strain ref2 1.01 | locus YDR388W, stronger effect = lower value 0.931 | locus YEL061C, strain CIN8, stronger effect = lower value 0.977 | locus YER167W, strain BCK2, stronger effect = lower value 0.974 | locus YGL248W, strain PDE1, stronger effect = lower value 0.973 | locus YGR135W, strain pre9, stronger effect = lower value 0.916 | locus YGR229C, strain SMI1, stronger effect = lower value 0.993 | locus YHR079C, strain IRE1 (second series), stronger effect = lower value 0.927 | locus YHR129C, strain ARP1, stronger effect = lower value 0.96 | locus YHR200W, strain rpn10, stronger effect = lower value 0.949 | locus YIL066C, strain RNR3, stronger effect = lower value 0.996 | locus YIL073C, strain SPO22, stronger effect = lower value 1.05 | locus YJL134W, strain LCB3, stronger effect = lower value 0.975 | locus YJL187C, strain SWE1 (second series), stronger effect = lower value 0.975 | locus YJR043C, strain POL32, stronger effect = lower value 0.968
0.985 (inactive) and 0.23 (active): locus YJL095W, strain BCK1, stronger effect = lower value
active: locus YAL021C, strain ccr4, stronger effect = lower value 0.827 | locus YAL026C, strain drs2, stronger effect = lower value 0.783 | locus YAL030W, strain snc1, stronger effect = lower value 0.826 | locus YBL061C, strain skt5, stronger effect = lower value 0.826 | locus YBR009C, strain hhf1, stronger effect = lower value 0.83 | locus YBR023C, strain chs3, stronger effect = lower value 0.811 | locus YBR171W, strain sec66, stronger effect = lower value 0.83 | locus YBR231C, strain swc5, stronger effect = lower value 0.804 | locus YBR279W, strain paf1, stronger effect = lower value 0.833 | locus YCL011C, strain gbp2, stronger effect = lower value 0.814 | locus YCL016C, strain dcc1, stronger effect = lower value 0.836 | locus YCL069W, strain vba3, stronger effect = lower value 0.789 | locus YCR088W, strain abp1, stronger effect = lower value 0.764 | locus YDL005C, strain med2, stronger effect = lower value 0.875 | locus YDL040C, strain nat1, stronger effect = lower value 0.861 | locus YDL185W, strain tfp1, stronger effect = lower value 0.818 | locus YDR001C, strain nth1, stronger effect = lower value 0.793 | locus YDR069C, strain doa4, stronger effect = lower value 0.863 | locus YDR137W, strain rgp1, stronger effect = lower value 0.539 | locus YDR159W, strain sac3, stronger effect = lower value 0.596 | locus YDR297W, strain sur2, stronger effect = lower value 0.816 | locus YDR318W, strain mcm21, stronger effect = lower value 0.91 | locus YDR334W, strain swr1, stronger effect = lower value 0.746 | locus YDR335W, strain msn5, stronger effect = lower value 0.766 | locus YDR392W, strain spt3, stronger effect = lower value 0.624 | locus YDR502C, strain sam2, stronger effect = lower value 0.914 | locus YEL003W, strain gim4, stronger effect = lower value 0.836 | locus YEL037C, strain rad23, stronger effect = lower value 0.816 | locus YEL061C, strain CIN8 (second series), stronger effect = lower value 0.763 | locus YER015W, strain faa2, stronger effect = lower value 0.866 | locus YER016W, strain bim1, stronger effect = lower value 0.816 | locus YER110C, stronger effect = lower value 0.887 | locus YER111C, strain swi4, stronger effect = lower value 0.774 | locus YER155C, strain BEM2 (second series), stronger effect = lower value 0.636 | locus YER155C, strain BEM2, stronger effect = lower value 0.899 | locus YFR010W, strain ubp6, stronger effect = lower value 0.803 | locus YGL078C, strain dbp3, stronger effect = lower value 0.806 | locus YGL086W, strain mad1, stronger effect = lower value 0.927 | locus YGL167C, strain pmr1, stronger effect = lower value 0.837 | locus YGL173C, strain kem1, stronger effect = lower value 0.804 | locus YGL227W, strain vid30, stronger effect = lower value 0.761 | locus YGL240W, strain doc1, stronger effect = lower value 0.629 | locus YGL253W, strain hxk2, stronger effect = lower value 0.772 | locus YGR252W, strain gcn5, stronger effect = lower value 0.727 | locus YHR013C, strain ard1, stronger effect = lower value 0.767 | locus YHR027C, strain rpn1, stronger effect = lower value 0.87 | locus YHR079C, strain IRE1, stronger effect = lower value 0.238 | locus YHR094C, strain hxt1, stronger effect = lower value 0.917 | locus YHR142W, strain chs7, stronger effect = lower value 0.713 | locus YIL125W, strain kgd1, stronger effect = lower value 0.786 | locus YIR030C, strain dcg1, stronger effect = lower value 0.914 | locus YJL092W, strain hpr5, stronger effect = lower value 0.79 | locus YJL095W, strain BCK1 (second series), stronger effect = lower value 0.847 | locus YJL115W, strain asf1, stronger effect = lower value 0.762 | locus YJL129C, strain trk1, stronger effect = lower value 0.629 | locus YJL154C, strain vps35, stronger effect = lower value 0.808 | locus YJL164C, strain tpk1, stronger effect = lower value 0.8 | locus YJL166W, strain qcr8, stronger effect = lower value 0.813 | locus YJL168C, strain set2, stronger effect = lower value 0.929 | locus YJL187C, strain SWE1, stronger effect = lower value 0.825
0.967 (inactive) and 0.21 (active): locus YHR030C, strain SLT2, stronger effect = lower value
